TRPV1 agonist: agonists of human vanilloid receptor 1 (TRPV1) | Q8NER1 | TRPV1-expressing cells, Fluo-8 calcium influx, agonist mode | activation, % at 8.33 µM | 0.19% of 320,000 active | AID 540275; in the data active means activation above about 80%; inconclusive means between about 30% and that limit; further: 0% is about no effect
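Fluo-8 calcium influx in TRPV1-expressing cells, kinetic read (ex 480/em 520 nm). Compound added and read 3 min for agonist activity, followed by capsaicin at EC20 final and 2 min further read for enhancement.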
KCNH2 3.1 inh: KCNH2 3.1 (human) potassium channel inhibition; U2OS KCNH2 3.1, thallium flux FluxOr; stronger effect = lower value; activity change, % (tested at about 1.8 µM); 0.95% of 340,000 active; AID 720553;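 active means maximum activity change below -70%; inconclusive means maximum activity change from -70% to -50%; inactive means maximum activity change above -50%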;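 further: thallium influx rate constant from kinetic fluorescence after stimulation buffer; on the % scale 0 is the no-effect control and ±100 the full control effect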
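U2OS cells transduced with KCNH2 3.1 mutant virus (1.77 x 10^8 /mL, 4 h), plated overnight at 37 C, loaded 45 min with FluxOr dye plus Red40 quencher. Thallium flux rate constant from kinetic reads after stimulation buffer, normalised to controls.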
hERG WT inh: inhibitors of human wildtype KCNH2 potassium channel | Q12809 | activity change, % at 1.84 µM | 0.37% of 340,000 active | U2OS, BacMam KCNH2, thallium flux FluxOr; stronger effect = lower value;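 active means maximum activity change below -70%; inconclusive means maximum activity change between -70% and -50%; inactive means maximum activity change above -50%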; further: on the % scale 0 is the no-effect control and ±100 the full control effect
Target sequence (Q12809 whole entry, looked up): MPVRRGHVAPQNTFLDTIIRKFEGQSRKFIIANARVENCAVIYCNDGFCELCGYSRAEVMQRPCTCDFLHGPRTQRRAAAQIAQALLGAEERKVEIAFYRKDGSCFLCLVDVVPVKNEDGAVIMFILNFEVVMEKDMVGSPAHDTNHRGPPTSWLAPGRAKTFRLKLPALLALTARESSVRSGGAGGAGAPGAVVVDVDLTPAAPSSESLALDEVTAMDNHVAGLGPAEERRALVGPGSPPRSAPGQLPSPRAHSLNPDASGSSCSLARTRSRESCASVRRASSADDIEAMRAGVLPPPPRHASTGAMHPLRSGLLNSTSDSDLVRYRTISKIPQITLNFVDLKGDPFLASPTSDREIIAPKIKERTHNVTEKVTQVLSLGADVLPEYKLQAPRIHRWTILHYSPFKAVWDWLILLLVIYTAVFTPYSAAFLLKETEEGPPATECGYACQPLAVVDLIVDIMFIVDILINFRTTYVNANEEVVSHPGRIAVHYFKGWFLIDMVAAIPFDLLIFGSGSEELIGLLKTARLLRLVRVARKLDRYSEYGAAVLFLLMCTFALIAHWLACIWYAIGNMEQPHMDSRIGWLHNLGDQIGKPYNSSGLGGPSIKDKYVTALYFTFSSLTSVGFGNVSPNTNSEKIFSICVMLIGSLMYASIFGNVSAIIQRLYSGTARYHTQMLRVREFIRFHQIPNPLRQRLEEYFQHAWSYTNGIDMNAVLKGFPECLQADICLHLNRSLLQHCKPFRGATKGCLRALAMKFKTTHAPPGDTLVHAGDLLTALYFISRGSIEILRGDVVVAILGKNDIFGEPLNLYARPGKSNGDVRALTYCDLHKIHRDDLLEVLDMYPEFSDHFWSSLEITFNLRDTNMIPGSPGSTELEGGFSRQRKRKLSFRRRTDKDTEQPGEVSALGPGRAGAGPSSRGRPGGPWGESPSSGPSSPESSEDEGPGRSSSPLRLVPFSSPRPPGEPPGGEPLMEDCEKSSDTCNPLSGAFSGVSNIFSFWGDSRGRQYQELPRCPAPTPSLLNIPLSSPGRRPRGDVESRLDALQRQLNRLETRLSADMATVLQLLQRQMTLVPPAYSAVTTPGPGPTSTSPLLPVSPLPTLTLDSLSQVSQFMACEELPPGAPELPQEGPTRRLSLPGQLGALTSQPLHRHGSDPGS
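U2OS cells were transduced with wild-type KCNH2 virus (2.03 x 10^8 / mL) for 4 h at room temperature, then cultured overnight at 37 C. Thallium flux was read with FluxOr dye. Rate constants were normalized to DMSO controls.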
TRPV1 PAM: enhances activation of the human vanilloid receptor TRPV1. TRPV1-expressing cells, Fluo-8 calcium influx, capsaicin EC20 potentiation. Q8NER1. 0.02% of 320,000 active. potentiation, % at 8.33 µM; in the data active means potentiation above about 80%; inconclusive means between about 30% and that limit; further: 0% is about no effect
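Cells expressing TRPV1 were dye-loaded with Fluo-8 and read kinetically: 10 s baseline, 3 min after compound (agonist portion), then 2 min after EC20 capsaicin (allosteric enhancer portion). Calcium-bound dye fluorescence at 480/520 nm.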
* hit, by the source's call; i = inactive; ? = inconclusive; nt = not tested or not shown. In the library only some 1.3% were active in any assay of this set; here they are far more common.

SMILES	TRPV1 agonist	KCNH2 3.1 inh	hERG WT inh	TRPV1 PAM
Cc1nn(-c2ccccn2)c2c1C(=O)C(Br)CC2 (stereo unspecified)	0.2	-14.0	5.4	-15.6
Cc1ccc(C(=O)NCCN2C3=NC[C@H](C(C)C)N3C[C@H]2Cc2ccc(O)cc2)cc1Br	3.4	-7.6	9.4	-2.6
COc1cccc(NS(=O)(=O)c2ccc(Br)s2)c1	89.2*	2.6	8.5	3.4
CC(OC(=O)CCC(=O)c1ccc(Cl)s1)C(=O)NC1(C#N)CCCCC1 (stereo unspecified)	20.4	-8.7	5.7	-22.0
Cc1cccc(C(=O)OCC(=O)c2ccc(CC(=O)N3CCOCC3)s2)c1C	10.1	-5.9	-2.4	-11.4
Cc1cc2c(c(=O)n1Cc1ccccc1)C1O[C@](c3ccsc3)(Cc3cc(C#N)ccc31)O2	i	nt	nt	i
COc1ccc(C)cc1NC(=O)C1CCN(C(=O)C2CC(=O)N(c3ccc(C)cc3)C2)CC1 (stereo unspecified)	1.5	-3.4	8.0	6.1
COc1ccc(C(=O)N2CCOC2CNC(=O)C(=O)NCCc2ccccc2OC)cc1 (stereo unspecified)	4.0	nt	2.4	-3.1
COc1ccccc1CCC(=O)Oc1ccc(C#N)cc1OC	4.4	-5.0	-4.2	8.0
c1cncc(CSc2nnc3ccc(-c4ccncc4)nn23)c1	2.9	24.5	-79.2*	20.4
O=C(c1cc(-c2ccc(Br)cc2)nc2ccccc12)N1CCN(c2ccccc2O)CC1	-3.1	-74.3*	-5.3	4.1
COc1ccc(/C=C(/NC(=O)c2ccccc2)C(=O)NCCCn2ccnc2)cc1OC	1.0	-33.8	3.5	23.6
CCCN(CC1CC1)C(=O)CCc1nnc(CCc2c[nH]c3ccccc23)o1	-7.2	-98.5*	5.2	11.0
COc1ccc(CN(C)CC(O)COC(c2ccc(OC)cc2)c2ccc(OC)cc2)cc1 (stereo unspecified)	-0.7	-112.7*	?	-1.5
COc1ccc(-c2cc(C#N)nc(Oc3ccc(Cl)cc3)n2)cc1	1.0	-23.8	42.7	-12.4
O=C(NNC(=O)c1n[nH]c2ccccc12)c1ccccc1	-3.6	4.6	-1.8	-9.7
COc1ccc(NC(=O)CSc2nnnn2C2CC3C=CC2C3)cc1 (stereo unspecified)	27.4	-2.8	-80.8*	?
CSCCC(NC(=O)c1ccccc1Cl)C(=O)Nc1ccncc1 (stereo unspecified)	-3.3	3.4	-3.7	9.3
CSc1ccc(/C=N/NC(=O)CN2CCN(Cc3ccc(C)cc3)CC2)cc1	0.4	-113.3*	-46.7	0.2
CCOc1ncccc1C(=O)Nc1cc2c(cc1Br)OCCO2	nt	0.3	-0.2	nt
COc1ccc(CN(C)CC(O)COc2ccc(-c3ccccc3)cc2)cc1OC (stereo unspecified)	4.3	-1.4	-6.5	1.6
Cc1cc(NC(=O)C23CCC(C)(C(=O)O2)C3(C)C)no1 (stereo unspecified)	-3.9	-191.3*	-22.1	-10.6
O=S(=O)(c1ccc(Cl)cc1)N1CCN(c2nc(-c3cccs3)nc3ccccc23)CC1	-3.5	-89.9*	0.5	3.4
CCOC(=O)c1ccc(NC(=S)N(CCCN2CCCCCC2)Cc2ccco2)cc1	0.6	-21.8	37.1	-10.5
COc1ccc(C(=O)C2CCCN(Cc3cccn3-c3ccccn3)C2)c(OC)c1 (stereo unspecified)	1.9	-91.0*	-48.0	-0.1
SMILES	TRPV1 agonist	KCNH2 3.1 inh	hERG WT inh	TRPV1 PAM
CSc1nc2ccc(Br)cc2[nH]1	1.9	-72.2*	1.3	5.7
CCOc1cc(S(=O)(=O)N2CCN(c3ccc(F)cc3)CC2)c(OCC)cc1-n1cnnn1	2.0	-78.7*	-76.2*	-9.2
CCOC(=O)C1(Cc2cccc(OC)c2)CCN(Cc2cccn2-c2nccs2)CC1	5.2	-100.9*	-82.6*	-4.1
CN1CCN(c2ccc(NC(=S)NC(=O)c3cccc4c(Br)cccc34)cc2)CC1	-1.8	-82.7*	-36.5	14.8
C/C(=N/NS(=O)(=O)c1ccc(CC(C)C)cc1)c1ccncc1	8.8	3.4	-14.4	-10.9
CC(C)CC(=O)OC1C(N2CCOCC2)c2c(ccc(/C=C/C(=O)N3CCOCC3)c2O)OC1(C)C (stereo unspecified)	81.0*	2.8	-11.4	-1.8
Cc1cc(N2CCN(c3ccc([N+](=O)[O-])c4cccnc34)CC2)c2ccccc2n1	3.3	-102.5*	-107.9*	-6.3
Clc1ccc(Cn2nnc(-c3ccc(N4CCOCC4)cc3)n2)cc1	29.5	-73.0*	-18.1	10.4
CCc1ccccc1N1C(=O)C(Cl)=C(N2CCOCC2)C1=O	4.9	-20.3	2.6	-23.7
Cc1cc(C)c2c(CN3CCN(Cc4ccc5c(c4)OCO5)CC3)cc(=O)oc2c1C	1.1	-91.9*	23.7	2.2

Screens deposited in PubChem by National Center for Advancing Translational Sciences (NCATS).
